D1 mod = allosteric modulators of human D1 dopamine receptor. HEK293 D1, CRE-luciferase, dopamine EC30 potentiation; actives deviate in either direction. B-score at 10 µM. 58,000 tested, 5.9% active;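 active = luminescence count or its row- and column-corrected plate score outside the 99.7% band of the plate's sample wells, on either side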
Target sequence (P21728 whole entry, looked up): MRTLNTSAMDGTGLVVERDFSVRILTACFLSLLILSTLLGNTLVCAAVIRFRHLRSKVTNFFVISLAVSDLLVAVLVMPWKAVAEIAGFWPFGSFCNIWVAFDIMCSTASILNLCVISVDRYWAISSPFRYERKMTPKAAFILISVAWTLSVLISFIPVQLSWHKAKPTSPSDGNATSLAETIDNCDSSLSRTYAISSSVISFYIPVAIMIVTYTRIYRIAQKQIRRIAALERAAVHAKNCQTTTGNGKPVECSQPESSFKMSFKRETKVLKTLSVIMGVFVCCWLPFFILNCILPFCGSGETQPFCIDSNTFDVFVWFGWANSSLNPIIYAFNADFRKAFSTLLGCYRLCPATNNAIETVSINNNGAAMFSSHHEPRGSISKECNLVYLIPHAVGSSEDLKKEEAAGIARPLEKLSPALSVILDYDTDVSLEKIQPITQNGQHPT
FXIa mix inh = factor XIa (human) inhibition, mixture screen. P03951. 62,000 tested, 0.19% active. purified FXIa, fluorogenic substrate, pooled mixtures. AID 680. inhibition, % at 5 µM;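 note: each value is inhibition by a whole ten-compound pool holding the compound; 0% = enzyme with no mixture and 100% = wells lacking enzyme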
FXIIa mix inh = inhibitors of human coagulation factor XIIa, pooled mixtures | P00748 | purified FXIIa, fluorogenic substrate | inhibition, % at 5 µM | 62,000 tested, 0.2% active | AID 684;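 note: 0% = enzyme without compound and 100% = no enzyme blank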
hDAT+cocaine = changed human dopamine transporter uptake under cocaine IC80; B-score at 10 µM; 110,000 tested, 1.3% active; LLC-PK1 hDAT cells, [14C]-dopamine uptake with cocaine IC80; actives deviate in either direction; Q01959;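 active = Z score or B-score, a plate-position-corrected score, falls beyond the plate's 99.7% confidence bounds, in either direction; inactive = both scores lie inside the 99.7% bounds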;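 note: scored against the spread of the other compound wells on the same plate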
M1 ag = activates the M1 muscarinic receptor; AID 626; B-score at 10 µM; CHO-M1 cells, Fluo-4 calcium fluorescence, agonist mode; hits give high values; 64,000 tested, 3% active;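 active = fluorescence rise, raw or as B-score row- and column-corrected plate score, outside the 99.7% band of its plate's samples, either direction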
M1 antag = M1 muscarinic receptor (rat) antagonism; P08482; CHO-M1 cells, Fluo-4 calcium, ACh EC80 antagonist mode; hits give low values; B-score at 10 µM; 64,000 tested, 3.4% active; AID 628;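 active = calcium fluorescence response, raw or row-and-column corrected B-score, differing from the plate sample mean either way at a set confidence level, mostly lower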
The depositor's hits bear a star; . = no result given. Only some compounds are listed: those with a hit (about 7.4% of all), similar ones and a draw of the others. Cut-off read from the data, not from the text of the source, unless noted: active = inhibition above about 20% (passing the limit was not always enough); inactive = the rest.

SMILES | D1 mod | FXIa mix inh | FXIIa mix inh | hDAT+cocaine | M1 ag | M1 antag
O=C(N1CCCCC1)C12CC3CC(C1)CC(C(=O)N1CCCCC1)(C3)C2 | -0.169 | 1.3 | 6.3 | 0.842 | 0.00323 | 1.25
O=C(COC(=O)c1ccco1)NC1CCCCC1 | . | -8.1 | 1.7 | 0.194 | 0.324 | 0.0393
CCC(NC(=O)Nc1nnc(C(F)(F)F)s1)(C(F)(F)F)C(F)(F)F | -0.448 | . | . | -3.34* | 0.731 | -0.0249
O=c1cc(-c2cccc3ccccc23)[nH][nH]1 | . | 14.0 | 3.8 | 2.36* | 0.000856 | -0.27
Cc1ccc2c(c1)C1CN(C)CCC1N2C(=O)Nc1ccc(Cl)cc1 (stereo not given) | -4.22* | 4.0 | -16.0 | 1.48 | -1.39 | -1.33
CC(NC(=O)COc1cc(=O)n(C)c2ccccc12)c1ccc2c(c1)OCCO2 (stereo not given) | 0.177 | 2.8 | -19.5 | 1.68* | 0.837 | 0.0393
COC(=O)c1ccc(C(=O)OC)c(NC(=O)c2cc3ccccc3o2)c1 | -0.178 | . | . | . | -0.139 | 0.0163
CCOC(=O)C1=C(C)NC(=O)NC1c1cccnc1 (stereo not given) | -7.79* | 5.6 | 0.8 | 0.259 | -0.6 | 0.453
CC1CCC(NC(=O)C2CCN(c3cnccn3)CC2)CC1 (stereo not given) | 0.173 | 0.6 | 5.3 | -0.861 | 0.18 | 0.0967
COc1cc(OC)c2ccc(=O)oc2c1C(CCN1CCCC1)c1ccc2c(c1)OCO2 (stereo not given) | . | . | . | 1.06* | . | .
O=C(CSc1nnc(-c2cccnc2)n1Cc1ccco1)N1CCc2ccccc21 | . | 4.5 | -1.6 | 0.96 | 0.125 | -0.0794
CC(C)(C)C(=O)Cn1c(=O)n(CC2CCCO2)c(=O)c2ccccc21 (stereo not given) | 0.396 | 4.6 | 3.9 | . | -0.0604 | -0.451
Clc1ccccc1OCCCCn1ccnc1 | -0.194 | 4.0 | 12.2 | 0.0359 | 2.16 | 0.312
O=C1CC(O)(C(F)(F)F)Oc2c1ccc1ccccc21 (stereo not given) | -0.77 | -9.5 | 0.2 | -3.5* | 8.37 | -1.21
Cc1cc(C(=O)CSc2nn(-c3ccccc3)c(=S)s2)c(C)n1Cc1ccco1 | -4.74* | . | . | -0.189 | -0.294 | 0.0189
Cc1ccc(OCC(=O)Nc2ccc(F)cc2)cc1 | . | . | . | -0.263 | . | .
CCCCn1c(SCc2cccnc2)nc2c1c(=O)n(C)c(=O)n2C | 1.71 | -4.5 | 1.9 | 0.5 | 0.744 | -0.145
CC(C)c1ccccc1OCCNS(C)(=O)=O | -0.334 | -1.2 | -1.3 | 0.17 | 0.555 | 0.656
O=C1c2ccccc2C(Nc2ccc(Cl)cn2)N1Cc1ccccc1 (stereo not given) | . | . | . | 1.62 | . | .
CC(C)=CCC/C(C)=C/CC(C)(C)CNCCN1CCNCC1 | . | . | . | -0.501 | . | .
O=C(Cn1cccc1C(=O)c1ccccc1)NCc1ccco1 | -3.54* | -1.3 | 8.1 | -0.803 | -0.114 | -0.909
O=C(Nc1ccc(-c2nc3cccnc3s2)cc1)c1ccc(Br)o1 | 0.481 | -7.2 | 5.2 | 0.759 | 0.596 | -0.154
O=C(c1cc2ccccc2o1)N1CCN=C1SCc1cccnc1 | -1.81* | 10.0 | 0.5 | -0.259 | -0.871 | -0.102
COCCOC(=O)C(C#N)c1nc2ccccc2nc1N1CCCC1 (stereo not given) | 3.2 | 7.1 | -20.7 | 0.0345 | -1.45 | -0.553
CCCS(=O)(=O)N1CCCC(C(=O)NCCCOCC)C1 (stereo not given) | 0.00351 | 3.9 | 7.4 | 0.561 | 0.0427 | -0.319
SMILES | D1 mod | FXIa mix inh | FXIIa mix inh | hDAT+cocaine | M1 ag | M1 antag
Cc1ccccc1NC(=S)NC(NC(=O)COc1ccccc1)C(Cl)(Cl)Cl (stereo not given) | . | . | . | -1.06 | . | .
CCCCN1C=C(C(=O)OC)C(c2ccccc2C(F)(F)F)C(C(=O)OC)=C1 | . | . | . | 3.07* | . | .
CCOc1ccc(OCCCCN2CCCC2)cc1 | . | . | . | -0.116 | . | .
Cc1sc2ncnc(OCC(=O)NCC3CCCO3)c2c1C (stereo not given) | 0.618 | 2.6 | -1.4 | -3.27* | -0.341 | -1.03
COc1ccc(-c2nnc(SCC(=O)N(Cc3ccccc3)C(C)(C)C)o2)cc1OC | 0.339 | -11.8 | 5.6 | -0.557 | -0.587 | 0.0812
COc1ccc(S(=O)(=O)Nc2cc(C)on2)cc1OC | -2.8* | 4.6 | 9.4 | 0.0418 | -0.0105 | 0.285
C=CCn1c(SCC(=C)C)nc2c1c(=O)[nH]c(=O)n2C | 6.61* | 11.1 | 1.4 | -0.695 | -0.573 | 0.0881
CNC(=O)/C=C1\NC(C)(C)Cc2ccccc21 | . | . | . | 0.439 | . | .
O=c1c2ccccc2oc2cc(C#CC3(O)CCCCC3)ccc12 | . | . | . | 2.24* | . | .
COc1ccc(C)cc1NS(=O)(=O)c1ccc(NS(=O)(=O)c2ccc(NC(C)=O)cc2)cc1 | 0.303 | 8.9 | 4.0 | 3.87* | -0.397 | 0.626
CC1CCN(CC(=O)Nc2cccc([N+](=O)[O-])c2)CC1 | . | . | . | -2.77* | . | .
CC(C)(C)c1ccc(S(=O)(=O)N2CCC(c3nc4ccc(Cl)cc4[nH]3)CC2)cc1 | . | . | . | 0.905 | . | .
Cc1csc(NC(=O)c2cc3c(s2)CCCCC3)n1 | . | . | . | -0.873 | . | .
C=CCn1c(SCC(=O)NCc2ccc3c(c2)OCO3)nnc1C1COc2ccccc2O1 (stereo not given) | 0.0891 | 33.4* | 12.8 | 1.39 | 0.498 | 0.635
CCCCNCCOCCOc1ccc(C)cc1[N+](=O)[O-] | . | . | . | -1.15 | . | .
CCOc1ccc(S(=O)(=O)N2Cc3ccccc3CC2C(=O)NCCCn2ccnc2)cc1 (stereo not given) | 0.0809 | -3.2 | 10.6 | 0.957 | 0.705 | -1.23
COc1ccc(C2NC3=C(CCC3)C3(C#N)C4(N=C(N)C23C#N)OCCO4)cc1 (stereo not given) | -3.54* | 7.2 | 10.5 | -0.0478 | -0.0593 | 0.0309
O=C(NC1=NCCS1)C1CC(=O)N(c2ccccc2)C1 (stereo not given) | -0.128 | -0.9 | 3.7 | 0.199 | -0.739 | -0.141
O=C(c1ccco1)N1CCN(C(=O)c2cccn3c(=O)c4c5c(sc4nc23)CCCC5)CC1 | 3.82* | 10.6 | -3.6 | . | 1.08 | 0.107
Cc1ccc(CNC(=O)C2CCCN(c3nc4ccccc4o3)C2)cc1 (stereo not given) | 0.646 | 2.5 | 9.7 | . | -0.723 | 0.323
CN1CCN(c2ccc(NC(=O)c3ccccc3Br)cc2)CC1 | -4.56* | -2.2 | 8.2 | 0.595 | 0.313 | -0.133
CCCCn1c(CN2CCN(c3cccc(Cl)c3)CC2)nc2c1c(=O)n(C)c(=O)n2C | -2.88* | 9.6 | 4.7 | -1.05 | 0.019 | -0.445
Cc1cccc(NC(=O)c2cnc3sccn3c2=O)c1 | -2.06 | 9.1 | 6.8 | . | 0.0716 | -0.638
O=C(NCCN1CCCCCC1)c1ccc(N2CCCC2=O)cc1 | 0.107 | 8.2 | -16.5 | -0.724 | -1.11 | 2.3*
N#Cc1cc2c(nc1SCC(=O)Nc1sc3c(c1C#N)CCC3)CCCCCC2 | . | . | . | 2.65* | . | .

Compound activity (PubChem)
